# In ChEMBL document CHEMBL1201862, “PubChem BioAssay data set” (2004):
# The campaign covered roughly 400,000 compounds. About 2,100 (0.53%) were called active. Inconclusive results (about 14%) are left out. How the calls were made is not given here. This excerpt belongs to a sample that is enriched for actives.
# Biological target: Ataxin-2 (Homo sapiens) (UniProt Q99700)
# Assay: qHTS for Inhibitors of ATXN expression.
# Assay type: functional
# Ataxin-2 (Homo sapiens), sequence (Q99700 whole entry): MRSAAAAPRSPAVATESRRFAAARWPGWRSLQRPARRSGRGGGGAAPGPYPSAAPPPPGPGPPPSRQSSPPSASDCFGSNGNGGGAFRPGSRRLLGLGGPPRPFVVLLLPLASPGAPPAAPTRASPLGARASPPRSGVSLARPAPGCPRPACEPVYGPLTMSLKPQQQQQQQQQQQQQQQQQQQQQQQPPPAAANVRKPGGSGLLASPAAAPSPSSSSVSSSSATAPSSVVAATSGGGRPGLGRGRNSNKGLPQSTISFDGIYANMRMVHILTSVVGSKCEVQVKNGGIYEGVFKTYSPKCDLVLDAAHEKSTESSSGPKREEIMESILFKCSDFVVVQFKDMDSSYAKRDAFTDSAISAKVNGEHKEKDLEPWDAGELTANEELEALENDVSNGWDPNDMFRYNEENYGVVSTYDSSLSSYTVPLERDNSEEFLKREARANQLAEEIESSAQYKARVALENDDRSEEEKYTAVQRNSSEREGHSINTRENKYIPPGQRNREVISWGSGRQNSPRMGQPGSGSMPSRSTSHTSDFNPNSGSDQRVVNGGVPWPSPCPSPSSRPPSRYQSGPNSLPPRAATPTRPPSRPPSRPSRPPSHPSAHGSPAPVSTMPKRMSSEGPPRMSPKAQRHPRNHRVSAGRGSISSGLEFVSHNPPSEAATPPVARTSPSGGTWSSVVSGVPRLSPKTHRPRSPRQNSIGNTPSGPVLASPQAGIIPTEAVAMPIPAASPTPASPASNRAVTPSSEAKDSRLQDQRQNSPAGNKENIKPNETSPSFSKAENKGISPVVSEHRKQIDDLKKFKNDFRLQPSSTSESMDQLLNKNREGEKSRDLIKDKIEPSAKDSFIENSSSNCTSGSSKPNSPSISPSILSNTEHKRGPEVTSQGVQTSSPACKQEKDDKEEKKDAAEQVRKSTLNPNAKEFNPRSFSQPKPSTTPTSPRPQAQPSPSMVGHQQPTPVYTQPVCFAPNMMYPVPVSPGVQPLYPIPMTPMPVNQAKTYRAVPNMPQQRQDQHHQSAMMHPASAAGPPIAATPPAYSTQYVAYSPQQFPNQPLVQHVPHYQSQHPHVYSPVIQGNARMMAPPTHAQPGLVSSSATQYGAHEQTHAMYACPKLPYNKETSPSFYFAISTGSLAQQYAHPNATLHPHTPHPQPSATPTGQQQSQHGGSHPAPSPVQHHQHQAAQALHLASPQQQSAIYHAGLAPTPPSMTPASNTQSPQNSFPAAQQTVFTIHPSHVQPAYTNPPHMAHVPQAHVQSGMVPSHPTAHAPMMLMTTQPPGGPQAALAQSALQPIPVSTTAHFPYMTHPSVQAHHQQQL
row,SMILES,Potency
1,C=CCN1C(=O)/C(=C/c2ccc(OC(C)=O)c(OCC)c2[N+](=O)[O-])SC1=S,31.6 µM (active)
2,O=C(Nc1ccc(N2CCN(C(=O)c3ccco3)CC2)c(Cl)c1)c1cc2ccccc2o1,22.4 µM (active)
3,CC(C)(C)OC(=O)N1CCCN(C(=O)Nc2cccc(Cl)c2)CC1,inactive
4,COc1cc(/C=C(\C#N)c2nc3ccccc3n2C)cc(OC)c1O,inactive
5,CC(=O)O/N=C/c1c(NCc2ccccc2)nc2c(C)cccn2c1=O,inactive
6,O=C(CCCc1c[nH]c2ccccc12)Nc1ccc2ccccc2c1,inactive
7,CCN(C(=O)CSc1nnc(C2CC2)n1-c1ccccc1)C1CCS(=O)(=O)C1 (stereo not drawn),inactive
8,OC(CNCCC1C=Nc2ccccc21)Cn1c2ccc(Cl)cc2c2cc(Cl)ccc21 (stereo not drawn),35.5 µM (active)
9,CN(/N=C/c1cc(Br)cc(Br)c1O)c1cccc(C(F)(F)F)n1,inactive
10,O=S(=O)(c1ccc(S)nc1)N1CCCCCC1,inactive
11,N#CC1=C(N)Oc2c(oc(CO)cc2=O)C1c1ccccc1[N+](=O)[O-] (stereo not drawn),inactive
12,COc1ccccc1NC(=O)N1CCN(c2ccc3nnc(-c4ccc(F)cc4)n3n2)CC1,25.1 µM (active)
13,COC(=O)[C@@H]1C[C@]2(OC(=O)c3ccccc3)C=CC(=O)C[C@@H]2N1C(=O)OCc1ccccc1,25.1 µM (active)
14,Cc1cc2n(n1)C(c1ccccc1)CC(c1ccc(Br)cc1)=N2 (stereo not drawn),inactive
15,CN(C(=O)c1ccc(NC(=O)c2ccco2)cc1)c1ccccc1,7.08 µM (active)
16,CC(C)OC(=O)CSc1nnc(COc2ccc([N+](=O)[O-])cc2)n1C,inactive
17,Cc1ccc(N2CCN(S(=O)(=O)c3nnc(NC(=O)c4ccco4)s3)CC2)cc1,inactive
18,COc1ccc(-c2nn(-c3ccccc3)cc2C(=O)Nc2ccc(C(=O)O)cc2)cc1OC,inactive
19,O=C(O)c1ccccc1-c1ccccc1C(=O)Nc1ccc2c(c1)nc(O)c1ccccc12,inactive
20,CC/C(=C\C1CCCCC1)C(NP(=O)(c1ccccc1)c1ccccc1)c1ccccc1 (stereo not drawn),35.5 µM (active)
21,COC(=O)COc1cccc2c(=O)n(CC(=O)N3CCCCC3)ccc12,inactive
22,CCOC(=O)c1cc2c(=O)n3ccccc3nc2n(Cc2ccco2)/c1=N/C(=O)c1ccccc1OCC,inactive
23,COc1ccc(NC(=O)CSc2c3c(nc4ccccc24)CCCC3)c(OC)c1,39.8 µM (active)
24,Cc1ccc2[nH]c(NC3=NC(=O)c4ccccc43)nc2c1,inactive
25,CCN(CC)C(=O)c1sc2nc(-c3cccs3)cc(-c3ccc(Cl)cc3)c2c1N,inactive
26,Cc1ccc(-c2ccc(/C=N\NC(=O)c3cc4c(ccc5ccccc54)o3)o2)cc1[N+](=O)[O-],37.7 µM (active)
27,CC(C)CN(CC(C)C)S(=O)(=O)c1ccc(C(=O)Nc2sc3c(c2C(N)=O)CCN(C(C)C)C3)cc1,inactive
28,O=C(O)c1ccc(S(=O)(=O)N2CCC(NC(=O)C3CCCCC3)CC2)cc1,inactive
